Key:
Experiment in all cases: PBM binding z-score (relative to random genomic background probes); higher = stronger binding; sequences stand for … in GC…GCGATTGACAGCGTAGAATGAAGG
[1] = system: FXR:RXRa (NR concentration 270 nM, RXRa partner concentration 90 nM)
Procedure, shortened: (§1)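 Ligand-free nuclear receptor dimers were bound for 1 h to custom Agilent 4×180K protein-binding microarrays. Detection used antibodies against each partner (one per run). Binding z-scores rest on regression-normalized fluorescence, with random background probes as the reference.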

[2] = system: LXRa:RXRa (NR concentration 270 nM, RXRa partner concentration 90 nM)
Procedure, shortened: as §1

[3] = system: LXRa homodimer (NR concentration 270 nM)
Procedure, shortened: as §1

[4] = system: LXRb:RXRa (NR concentration 270 nM, RXRa partner concentration 90 nM)
Procedure, shortened: as §1

[5] = system: LXRb homodimer (NR concentration 270 nM)
Procedure, shortened: as §1

[6] = system: PPARa:RXRa (NR concentration 270 nM, RXRa partner concentration 90 nM)
Procedure, shortened: as §1

[7] = system: PPARg:RXRa (NR concentration 180 nM, RXRa partner concentration 90 nM)
Procedure, shortened: as §1

[8] = system: PPARg:RXRa 270nM:90nM, anti-RXR (NR concentration 270 nM, RXRa partner concentration 90 nM)
Procedure, shortened: as §1

[9] = system: PPARg:RXRa 30nM:10nM, anti-RXR (NR concentration 30 nM, RXRa partner concentration 10 nM)
Procedure, shortened: as §1

[10] = system: PPARg:RXRa 90nM:30nM, anti-RXR (NR concentration 90 nM, RXRa partner concentration 30 nM)
Procedure, shortened: as §1

[11] = system: PPARg:RXRa DBDmut IVT, anti-RXR (DBD mutation: RXRa K156A/R161A, NR concentration 270 nM, RXRa partner concentration 90 nM)
Procedure, shortened: as §1

[12] = system: PPARg:RXRa IVT, anti-PPARg (NR concentration 270 nM, RXRa partner concentration 90 nM)
Procedure, shortened: as §1

[13] = system: PPARg DBDmut:RXRa IVT, anti-PPARg (DBD mutation: PPARg1 K132A/R137A, NR concentration 270 nM, RXRa partner concentration 90 nM)
Procedure, shortened: as §1

[14] = system: PPARg DBDmut IVT, anti-PPARg (DBD mutation: PPARg1 K132A/R137A, NR concentration 270 nM)
Procedure, shortened: as §1

[15] = system: PPARg homodimer (NR concentration 180 nM)
Procedure, shortened: as §1

[16] = system: PXR:RXRa (NR concentration 270 nM, RXRa partner concentration 90 nM)
Procedure, shortened: as §1

[17] = system: PXR homodimer (NR concentration 270 nM)
Procedure, shortened: as §1

[18] = system: RARa:RXR (NR concentration 270 nM, RXRa partner concentration 90 nM)
Procedure, shortened: as §1

[19] = system: RARa homodimer (NR concentration 270 nM)
Procedure, shortened: as §1

[20] = system: RARb:RXRa (NR concentration 270 nM, RXRa partner concentration 90 nM)
Procedure, shortened: as §1

Sequence	PBM binding z-score [1]	PBM binding z-score [2]	PBM binding z-score [3]	PBM binding z-score [4]	PBM binding z-score [5]	PBM binding z-score [6]	PBM binding z-score [7]	PBM binding z-score [8]	PBM binding z-score [9]	PBM binding z-score [10]	PBM binding z-score [11]	PBM binding z-score [12]	PBM binding z-score [13]	PBM binding z-score [14]	PBM binding z-score [15]	PBM binding z-score [16]	PBM binding z-score [17]	PBM binding z-score [18]	PBM binding z-score [19]	PBM binding z-score [20]
CAAACTAGGTCAAGAGGTGAAAGTCCGCTTCCCG	5.13	3.89	0.764	2.66	0.24	5.8	8.82	7.36	5.81	7.88	8.11	8.63	5.95	5.05	5.72	2.72	0.369	4.83	1.4	4.54
TCTCGCAGGACACGAAAGGTCAGAGCTCGACATC	2.57	3.8	2.98	3.17	0.477	3.71	1.25	2.76	2.41	2.44	1.62	1.4	0.807	0.509	2.57	3.87	0.38	4.53	1.07	3.95
TTACCAAGGTGAAAGGTCGTGGATGCACGCCTTG	3.68	3.62	-0.0355	3.01	-0.715	5.66	9.46	8.31	7.31	8.54	3.06	5.11	0.851	-0.117	2.21	4.12	0.543	6.44	0.268	3.33
TCTGCTAGGTCAGTTGGTTAGCTAACGAGCTGCC	0.851	0.567	-0.601	0.643	0.257	1.05	0.0463	1.19	1.17	1.34	2.45	2.82	-0.493	-0.0218	-0.654	0.251	-0.819	0.432	-1.34	3.29
ACTAGCAGCCCAAGTTTGGGTCACTCAAACAAAG	-0.21	-0.0985	-0.387	0.667	-0.605	0.976	-0.169	0.0773	-0.863	-0.372	-0.54	0.157	-0.825	-0.894	0.227	0.606	-0.424	1.19	-0.533	0.813
ATACCAAGGTGATCGTGAGGTAGTTGATACTAAC	0.206	-0.121	-0.314	-0.148	-0.349	0.00448	0.267	-0.218	-0.0247	-0.173	0.454	0.993	1.09	0.92	-0.0605	-0.117	0.172	-0.156	0.171	0.566
GTTAGTTGGTCAGTAAAAGGTCACACACCGGTCG	3.73	4.28	5.17	3.94	1.41	4.6	3.42	4.81	2.66	4.18	2.02	3.66	1.57	0.79	5.74	5.26	1.74	6.27	3.99	4.39
ACCGAAAGGTCGACGAGGTGAGTATACACCGTTT	4.37	3.09	0.178	2.83	-0.0188	4.42	2.71	3.21	0.781	2.02	1.08	2.03	0.47	0.38	1.27	2.93	0.279	3.29	0.4	4.19
GCGACTGGGGCAAAGCAGGTTACAATAAGGTTGG	0.383	0.245	-0.467	0.623	-0.699	1.6	1.48	1.49	0.224	0.898	4.73	3.71	-0.466	-0.774	0.387	0.661	-0.376	0.904	-0.625	1.06
TCGAGAAGGTTAGTCGGGGCATTCAGCCAACATA	0.663	0.631	-0.271	0.863	-0.323	1.32	0.00646	1.2	1.72	1.33	1.32	0.682	-0.513	-0.49	0.545	0.807	0.434	0.664	-0.434	1.36
AGAACGAGGGCACACTGAGTTGATAGCAGAGTAG	0.801	0.517	-0.135	0.356	-0.454	2.02	1.96	1.64	0.493	1.01	3.87	3.8	0.337	0.314	0.871	1.29	0.305	0.924	0.142	2.16
GCGACTCGGGCAAAGCAGGTTACCATAAGGTTGG	-0.00273	-0.166	-0.636	-0.448	-1.41	0.221	0.413	-0.165	-0.926	-0.846	0.437	0.613	-1.22	-1.92	-0.783	-0.339	-0.681	0.418	-0.821	0.403
ATCGAAAGGTCGTGAGGTGAGTAAACAGAAAGGC	5.42	3.82	0.314	3.14	0.648	5.03	3.9	4.4	1.22	2.97	0.111	2.34	1.06	0.746	1.39	2.84	0.0266	4.08	0.931	3.94
TATACAGGGTGAAAGGCCAGAGTACGAATGTCGA	0.996	0.959	-0.157	1.08	0.982	3.14	5.05	5.48	4.23	5.46	1.07	3.51	1.71	0.732	1.24	0.643	0.178	1.31	0.323	1.68
CGACCTAGGTCATTGACAGGACAGTGAATAGTAA	5.8	4.01	0.717	2.75	0.226	4.18	3.67	3.24	0.782	2.01	3.78	3.8	0.789	0.214	2.3	1.99	-0.114	3.08	0.169	3.9
ATCTCTAGGTATGACTCAGTTCAGTGAAGAACGC	0.312	0.266	0.305	0.205	0.789	0.0186	0.264	0.0643	-0.0117	0.0715	0.262	0.638	0.456	1.61	0.371	0.877	1.49	0.389	0.624	0.243
TCTTGTAGATCAGCAGCTTAAGAAAGCTGGCCAA	-0.0933	-0.339	-0.557	-0.411	-0.692	0.41	-0.825	0.886	2.45	1.69	1.33	-0.294	-1.1	-0.39	-0.337	-0.0714	-0.755	0.087	-0.736	-0.491
ACTATTAGTTGACTAAGGGCAACCGATACGACGC	0.232	0.474	0.168	0.518	0.478	0.573	1.06	0.728	0.0857	0.518	0.0727	0.783	0.688	0.819	0.638	0.652	0.92	0.766	0.98	1.53

— the supplement of paper PMC6555819
